Among the data in PMC7862700, “An all-to-all approach to the identification of sequence-specific readers for epigenetic DNA modifications on cytosine” are binding signal values, retold here.

Experiment in all cases: DAPPL (digital affinity profiling via proximity ligation, sequencing); 10 mM Tris-HCl pH 7.5, 50 mM NaCl, 1 mM DTT, 4% glycerol, room temperature, 30 min; GST-TFs on glutathione beads, 16-mer random dsDNA library, 0.1% formaldehyde crosslink after washing; high values mean tight binding
For assay [1], the target named is T1, FLI1 (Homo sapiens, UniProt Q01543 1-452).
T1 sequence: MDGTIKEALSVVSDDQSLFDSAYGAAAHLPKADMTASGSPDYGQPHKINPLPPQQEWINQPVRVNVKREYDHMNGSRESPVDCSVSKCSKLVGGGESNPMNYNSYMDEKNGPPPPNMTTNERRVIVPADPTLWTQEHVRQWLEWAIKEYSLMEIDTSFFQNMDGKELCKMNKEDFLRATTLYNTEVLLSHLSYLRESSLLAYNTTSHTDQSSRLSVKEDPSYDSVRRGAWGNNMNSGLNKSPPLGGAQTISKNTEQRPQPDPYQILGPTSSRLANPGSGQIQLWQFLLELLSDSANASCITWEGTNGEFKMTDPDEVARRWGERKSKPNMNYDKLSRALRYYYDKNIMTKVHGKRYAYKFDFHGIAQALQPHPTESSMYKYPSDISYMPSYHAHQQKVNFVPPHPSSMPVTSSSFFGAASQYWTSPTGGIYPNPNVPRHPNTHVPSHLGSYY
The conditions noted are these: protein: recombinant; tags: N-terminal GST; dsDNA, one strand shown. The method, boiled down: (§1)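 Sequencing on an Illumina NextSeq500 followed washing, crosslinking with 0.1% formaldehyde, proximity ligation (BsaI/T4 ligase, 1 h, 37 °C) and PCR amplification of pools that had been incubated for 30 min at room temperature with 200 nmole of a random double-stranded 16-mer DNA library in Tris/NaCl/DTT/glycerol buffer. Each pool held DNA-barcoded human transcription factors, expressed in yeast as GST fusions and captured on glutathione beads, plus a tag-only sample. Binding signal is a hexamer's read frequency for a factor divided by its frequency in the tag-only sample.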

Assay [2] addresses T2, ELK1 (Homo sapiens, UniProt P19419 1-428).
T2 sequence: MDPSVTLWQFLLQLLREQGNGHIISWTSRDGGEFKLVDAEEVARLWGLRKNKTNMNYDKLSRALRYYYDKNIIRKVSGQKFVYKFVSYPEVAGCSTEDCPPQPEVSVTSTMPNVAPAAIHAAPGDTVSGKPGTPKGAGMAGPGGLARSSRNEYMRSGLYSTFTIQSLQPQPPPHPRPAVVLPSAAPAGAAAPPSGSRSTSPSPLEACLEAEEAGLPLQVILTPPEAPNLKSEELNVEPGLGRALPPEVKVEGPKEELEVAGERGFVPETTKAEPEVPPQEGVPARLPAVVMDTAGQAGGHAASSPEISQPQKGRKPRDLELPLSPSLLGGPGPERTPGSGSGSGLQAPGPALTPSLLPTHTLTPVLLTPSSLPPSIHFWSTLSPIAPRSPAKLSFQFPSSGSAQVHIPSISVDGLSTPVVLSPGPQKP
The conditions noted are these: protein: recombinant; tags: N-terminal GST; dsDNA, one strand shown. A digest of the protocol: as §1

Assay [3] has as its target T3, GABPA (Homo sapiens, UniProt Q06546 1-454).
T3 sequence: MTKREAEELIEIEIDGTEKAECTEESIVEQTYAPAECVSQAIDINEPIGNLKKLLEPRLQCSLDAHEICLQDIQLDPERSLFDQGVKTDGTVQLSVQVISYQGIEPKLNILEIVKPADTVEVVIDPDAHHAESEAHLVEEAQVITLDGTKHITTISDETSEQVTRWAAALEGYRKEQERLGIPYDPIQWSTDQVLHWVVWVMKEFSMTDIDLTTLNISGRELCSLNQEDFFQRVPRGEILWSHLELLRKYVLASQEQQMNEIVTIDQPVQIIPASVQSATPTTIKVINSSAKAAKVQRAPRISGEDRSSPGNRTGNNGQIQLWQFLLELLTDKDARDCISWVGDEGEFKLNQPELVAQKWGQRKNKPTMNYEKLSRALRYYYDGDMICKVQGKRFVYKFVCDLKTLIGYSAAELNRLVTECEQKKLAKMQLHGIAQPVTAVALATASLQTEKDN
The conditions noted are these: protein: recombinant; tags: N-terminal GST; dsDNA, one strand shown. The method, boiled down:
as §1

Assay [4] concerns the target T4, ERG (Homo sapiens, UniProt P11308 1-479).
T4 sequence: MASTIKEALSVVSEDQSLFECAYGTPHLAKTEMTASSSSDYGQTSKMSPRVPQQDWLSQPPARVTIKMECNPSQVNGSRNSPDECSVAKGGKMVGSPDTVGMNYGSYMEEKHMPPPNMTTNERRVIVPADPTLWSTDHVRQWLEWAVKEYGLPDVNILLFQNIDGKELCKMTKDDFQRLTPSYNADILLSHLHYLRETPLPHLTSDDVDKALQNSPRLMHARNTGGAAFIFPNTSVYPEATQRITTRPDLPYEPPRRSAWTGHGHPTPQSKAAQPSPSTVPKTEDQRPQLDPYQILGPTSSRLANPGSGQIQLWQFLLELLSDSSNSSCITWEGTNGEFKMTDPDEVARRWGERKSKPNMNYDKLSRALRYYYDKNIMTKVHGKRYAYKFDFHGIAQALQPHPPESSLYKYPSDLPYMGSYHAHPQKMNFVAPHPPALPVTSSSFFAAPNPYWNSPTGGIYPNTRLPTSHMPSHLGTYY
The conditions noted are these: protein: recombinant; tags: N-terminal GST; dsDNA, one strand shown. The method, boiled down:
as §1

Assay [5] concerns the target ELF1 (Homo sapiens, UniProt P32519 1-619). To be noted: protein: recombinant; tags: N-terminal GST; dsDNA, one strand shown. A digest of the protocol:
as §1

The target in assay [6] is T5, EHF (Homo sapiens, UniProt Q9NZC4 1-300).
T5 sequence: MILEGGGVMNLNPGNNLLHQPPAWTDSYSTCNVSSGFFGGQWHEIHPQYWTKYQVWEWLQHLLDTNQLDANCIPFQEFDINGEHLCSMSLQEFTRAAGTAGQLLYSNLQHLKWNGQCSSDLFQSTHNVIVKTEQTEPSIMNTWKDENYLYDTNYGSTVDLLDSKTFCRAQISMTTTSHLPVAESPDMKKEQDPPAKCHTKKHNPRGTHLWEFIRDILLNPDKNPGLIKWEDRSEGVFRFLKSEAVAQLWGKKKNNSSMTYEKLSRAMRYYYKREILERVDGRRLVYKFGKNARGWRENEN
To be noted: protein: recombinant; tags: N-terminal GST; dsDNA, one strand shown. A digest of the protocol: as §1

For assay [7], the target named is SPI1 (Homo sapiens, UniProt P17947 1-270). To be noted: protein: recombinant; tags: N-terminal GST; dsDNA, one strand shown. The method, boiled down: as §1
Assay [8] deals with SPIB (Homo sapiens, UniProt Q01892 1-262). To be noted: protein: recombinant; tags: N-terminal GST; dsDNA, one strand shown. A digest of the protocol:
as §1

In assay [9] the target is T6, ELK3 (Homo sapiens, UniProt P41970 1-407).
T6 sequence: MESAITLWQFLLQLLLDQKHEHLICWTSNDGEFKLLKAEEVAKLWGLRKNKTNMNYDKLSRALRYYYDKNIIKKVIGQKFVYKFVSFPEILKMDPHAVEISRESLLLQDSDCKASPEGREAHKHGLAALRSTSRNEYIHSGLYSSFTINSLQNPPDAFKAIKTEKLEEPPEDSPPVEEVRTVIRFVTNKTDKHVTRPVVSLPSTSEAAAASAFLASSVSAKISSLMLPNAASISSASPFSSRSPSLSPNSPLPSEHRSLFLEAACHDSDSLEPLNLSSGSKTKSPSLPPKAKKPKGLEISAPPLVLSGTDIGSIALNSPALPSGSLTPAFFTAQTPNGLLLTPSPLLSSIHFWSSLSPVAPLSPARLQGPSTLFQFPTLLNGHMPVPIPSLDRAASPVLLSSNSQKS
To be noted: protein: recombinant; tags: N-terminal GST; dsDNA, one strand shown. A digest of the protocol:
as §1

Assay [10] addresses T7, FEV (Homo sapiens, UniProt Q99581 1-238).
T7 sequence: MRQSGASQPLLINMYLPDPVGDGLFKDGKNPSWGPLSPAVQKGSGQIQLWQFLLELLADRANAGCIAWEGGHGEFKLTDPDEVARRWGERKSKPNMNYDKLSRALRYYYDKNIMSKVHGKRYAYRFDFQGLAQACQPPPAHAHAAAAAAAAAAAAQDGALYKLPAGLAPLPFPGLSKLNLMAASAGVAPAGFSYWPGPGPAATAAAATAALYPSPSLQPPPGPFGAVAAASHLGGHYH
The conditions noted are these: protein: recombinant; tags: N-terminal GST; dsDNA, one strand shown. A digest of the protocol: as §1

Assay [11] deals with ETV5 (Homo sapiens, UniProt P41161 1-510). To be noted: protein: recombinant; tags: N-terminal GST; dsDNA, one strand shown. The method, boiled down: as §1
Chain of ETV5 (P41161 whole entry): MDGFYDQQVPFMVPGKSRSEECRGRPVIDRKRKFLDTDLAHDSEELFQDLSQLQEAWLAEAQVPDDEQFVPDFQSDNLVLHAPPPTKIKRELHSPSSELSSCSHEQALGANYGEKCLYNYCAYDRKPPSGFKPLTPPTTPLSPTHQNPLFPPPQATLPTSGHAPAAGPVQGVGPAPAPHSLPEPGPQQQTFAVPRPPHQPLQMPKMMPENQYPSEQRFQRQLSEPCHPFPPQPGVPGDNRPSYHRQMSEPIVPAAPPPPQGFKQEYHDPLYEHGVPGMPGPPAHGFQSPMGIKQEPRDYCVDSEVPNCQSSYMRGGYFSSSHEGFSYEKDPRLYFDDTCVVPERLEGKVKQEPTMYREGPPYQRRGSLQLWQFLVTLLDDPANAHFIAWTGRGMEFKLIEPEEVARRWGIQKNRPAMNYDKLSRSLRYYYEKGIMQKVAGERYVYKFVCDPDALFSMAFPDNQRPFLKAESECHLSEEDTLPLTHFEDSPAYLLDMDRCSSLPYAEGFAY
Assay [12] addresses HSF1 (Homo sapiens, UniProt Q00613 1-529). The conditions noted are these: protein: recombinant; tags: N-terminal GST; chain copies: 3; dsDNA, one strand shown. The method, boiled down:
as §1

For assay [13], the target named is T8, SPIC (Homo sapiens, UniProt Q8N5J4 1-248).
T8 sequence: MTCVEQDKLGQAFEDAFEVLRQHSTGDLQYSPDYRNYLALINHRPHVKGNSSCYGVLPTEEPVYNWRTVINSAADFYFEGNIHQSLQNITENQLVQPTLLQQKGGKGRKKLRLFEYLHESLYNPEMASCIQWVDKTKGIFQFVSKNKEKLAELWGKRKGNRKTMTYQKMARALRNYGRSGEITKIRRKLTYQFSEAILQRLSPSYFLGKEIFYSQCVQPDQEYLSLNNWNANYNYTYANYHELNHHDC
The conditions noted are these: protein: recombinant; tags: N-terminal GST; dsDNA, one strand shown. A digest of the protocol: as §1

Assay [14] deals with ELF4 (Homo sapiens, UniProt Q99607 1-663). To be noted: protein: recombinant; tags: N-terminal GST; dsDNA, one strand shown. A digest of the protocol:
as §1

The target in assay [15] is T9, ELK4 (Homo sapiens, UniProt P28324-2 1-405).
T9 sequence: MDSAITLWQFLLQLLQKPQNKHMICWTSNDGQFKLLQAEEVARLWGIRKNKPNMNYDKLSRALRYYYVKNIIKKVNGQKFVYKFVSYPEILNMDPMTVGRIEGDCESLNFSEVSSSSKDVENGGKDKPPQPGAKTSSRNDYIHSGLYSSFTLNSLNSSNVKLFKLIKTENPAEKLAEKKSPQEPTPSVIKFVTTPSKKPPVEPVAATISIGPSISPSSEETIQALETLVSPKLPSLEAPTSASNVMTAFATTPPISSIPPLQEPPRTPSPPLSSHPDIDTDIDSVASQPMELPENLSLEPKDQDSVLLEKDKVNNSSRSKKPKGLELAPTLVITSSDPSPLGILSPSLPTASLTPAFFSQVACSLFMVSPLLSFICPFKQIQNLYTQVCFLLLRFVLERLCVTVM
The conditions noted are these: protein: recombinant; tags: N-terminal GST; dsDNA, one strand shown. The method, boiled down:
as §1

Assay [16] deals with T10, ETV2 (Homo sapiens, UniProt O00321 1-342).
T10 sequence: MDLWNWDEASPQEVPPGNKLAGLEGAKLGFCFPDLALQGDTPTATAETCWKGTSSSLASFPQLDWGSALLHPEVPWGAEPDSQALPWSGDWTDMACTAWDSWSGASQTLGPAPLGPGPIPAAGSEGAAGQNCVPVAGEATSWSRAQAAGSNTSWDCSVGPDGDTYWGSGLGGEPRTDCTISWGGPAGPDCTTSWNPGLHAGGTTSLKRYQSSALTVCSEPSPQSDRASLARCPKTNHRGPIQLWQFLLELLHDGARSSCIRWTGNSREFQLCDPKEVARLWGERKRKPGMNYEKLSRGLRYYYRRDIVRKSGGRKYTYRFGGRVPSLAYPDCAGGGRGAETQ
The conditions noted are these: protein: recombinant; tags: N-terminal GST; dsDNA, one strand shown. The method, boiled down: as §1

Assay [17] has as its target T11, ELF3 (Homo sapiens, UniProt P78545 1-371).
T11 sequence: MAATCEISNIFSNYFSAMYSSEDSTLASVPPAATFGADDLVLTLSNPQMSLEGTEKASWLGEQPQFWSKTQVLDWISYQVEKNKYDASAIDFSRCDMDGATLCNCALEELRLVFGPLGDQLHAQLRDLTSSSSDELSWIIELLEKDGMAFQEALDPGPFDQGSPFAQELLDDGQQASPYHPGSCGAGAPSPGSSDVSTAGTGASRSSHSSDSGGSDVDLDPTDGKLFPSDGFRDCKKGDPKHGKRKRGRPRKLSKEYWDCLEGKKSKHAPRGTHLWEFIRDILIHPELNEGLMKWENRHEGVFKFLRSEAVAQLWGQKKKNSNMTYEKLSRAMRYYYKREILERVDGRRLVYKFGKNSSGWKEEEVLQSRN
The conditions noted are these: protein: recombinant; tags: N-terminal GST; dsDNA, one strand shown. A digest of the protocol:
as §1

The target of assay [18] is ETV1 (Homo sapiens, UniProt P50549 1-477). To be noted: protein: recombinant; tags: N-terminal GST; dsDNA, one strand shown. The method, boiled down:
as §1

Chain of ELF1 (P32519 whole entry): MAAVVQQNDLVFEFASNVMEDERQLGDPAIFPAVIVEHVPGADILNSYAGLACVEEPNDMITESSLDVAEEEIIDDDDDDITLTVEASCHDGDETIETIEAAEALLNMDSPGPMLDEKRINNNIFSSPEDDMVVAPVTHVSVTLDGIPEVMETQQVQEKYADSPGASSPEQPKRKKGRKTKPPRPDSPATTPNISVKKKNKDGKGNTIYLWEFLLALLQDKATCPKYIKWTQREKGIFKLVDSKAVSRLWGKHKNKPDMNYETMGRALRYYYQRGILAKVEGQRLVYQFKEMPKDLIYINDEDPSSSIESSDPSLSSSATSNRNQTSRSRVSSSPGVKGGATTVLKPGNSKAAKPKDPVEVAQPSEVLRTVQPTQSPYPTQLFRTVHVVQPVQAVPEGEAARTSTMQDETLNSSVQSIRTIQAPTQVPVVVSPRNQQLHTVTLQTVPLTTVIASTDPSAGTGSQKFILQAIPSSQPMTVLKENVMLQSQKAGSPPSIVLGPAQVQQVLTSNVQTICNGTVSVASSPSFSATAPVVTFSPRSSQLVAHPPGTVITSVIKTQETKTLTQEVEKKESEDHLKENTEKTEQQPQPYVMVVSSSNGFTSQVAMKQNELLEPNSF
Chain of HSF1 (Q00613 whole entry): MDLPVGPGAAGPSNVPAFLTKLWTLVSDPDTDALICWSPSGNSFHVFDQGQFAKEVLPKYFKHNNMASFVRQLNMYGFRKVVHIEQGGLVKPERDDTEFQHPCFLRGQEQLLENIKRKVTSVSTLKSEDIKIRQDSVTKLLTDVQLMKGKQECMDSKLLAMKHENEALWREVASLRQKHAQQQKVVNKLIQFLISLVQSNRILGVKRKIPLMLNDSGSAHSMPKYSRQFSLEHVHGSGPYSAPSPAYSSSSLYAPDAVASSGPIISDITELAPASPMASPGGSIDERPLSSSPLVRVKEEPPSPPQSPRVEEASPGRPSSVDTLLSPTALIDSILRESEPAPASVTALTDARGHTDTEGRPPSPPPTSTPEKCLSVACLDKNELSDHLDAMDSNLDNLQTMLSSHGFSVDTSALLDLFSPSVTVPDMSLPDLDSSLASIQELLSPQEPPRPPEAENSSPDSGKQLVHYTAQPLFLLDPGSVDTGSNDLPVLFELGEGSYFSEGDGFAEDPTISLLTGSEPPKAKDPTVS
Chain of SPIB (Q01892 whole entry): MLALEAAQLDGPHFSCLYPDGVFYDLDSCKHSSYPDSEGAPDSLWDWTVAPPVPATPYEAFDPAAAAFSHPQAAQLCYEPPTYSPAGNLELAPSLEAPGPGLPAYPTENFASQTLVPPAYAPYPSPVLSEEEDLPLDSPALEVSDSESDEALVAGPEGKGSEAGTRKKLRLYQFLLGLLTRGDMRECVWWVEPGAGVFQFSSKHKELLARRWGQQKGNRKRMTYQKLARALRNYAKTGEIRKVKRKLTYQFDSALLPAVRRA
Chain of ELF4 (Q99607 whole entry): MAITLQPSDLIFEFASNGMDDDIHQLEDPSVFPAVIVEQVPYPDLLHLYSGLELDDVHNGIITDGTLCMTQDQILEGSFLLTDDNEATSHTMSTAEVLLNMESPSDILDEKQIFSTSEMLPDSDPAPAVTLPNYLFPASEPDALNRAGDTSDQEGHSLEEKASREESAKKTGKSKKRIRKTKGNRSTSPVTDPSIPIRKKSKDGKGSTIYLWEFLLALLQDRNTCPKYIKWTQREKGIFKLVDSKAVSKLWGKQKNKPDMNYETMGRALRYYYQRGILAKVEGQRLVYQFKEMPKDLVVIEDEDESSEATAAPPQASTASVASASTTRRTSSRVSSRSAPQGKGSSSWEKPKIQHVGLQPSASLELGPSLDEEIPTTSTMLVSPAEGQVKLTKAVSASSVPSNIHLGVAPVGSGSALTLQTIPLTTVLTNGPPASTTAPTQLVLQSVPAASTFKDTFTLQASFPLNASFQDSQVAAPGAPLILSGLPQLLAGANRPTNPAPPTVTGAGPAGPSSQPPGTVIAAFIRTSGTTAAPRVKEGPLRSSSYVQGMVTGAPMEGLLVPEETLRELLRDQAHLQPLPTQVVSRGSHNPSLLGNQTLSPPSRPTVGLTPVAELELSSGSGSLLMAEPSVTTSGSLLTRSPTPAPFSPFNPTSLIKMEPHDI
Chain of ETV1 (P50549 whole entry): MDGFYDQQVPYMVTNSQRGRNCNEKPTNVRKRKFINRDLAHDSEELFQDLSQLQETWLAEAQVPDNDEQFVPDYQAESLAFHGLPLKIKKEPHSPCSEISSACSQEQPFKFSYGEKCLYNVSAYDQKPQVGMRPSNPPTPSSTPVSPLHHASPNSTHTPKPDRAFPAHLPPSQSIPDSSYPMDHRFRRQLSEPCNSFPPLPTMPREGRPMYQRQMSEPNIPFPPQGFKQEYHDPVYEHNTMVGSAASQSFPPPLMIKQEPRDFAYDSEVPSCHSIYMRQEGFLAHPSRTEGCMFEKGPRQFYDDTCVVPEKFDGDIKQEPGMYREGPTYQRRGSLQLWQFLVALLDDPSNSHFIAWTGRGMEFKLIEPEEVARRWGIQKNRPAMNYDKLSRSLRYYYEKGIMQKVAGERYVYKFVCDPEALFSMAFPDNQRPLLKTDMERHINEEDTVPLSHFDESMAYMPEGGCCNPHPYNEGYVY

As for ATGTAC, the binding signal was 1.31 fold enrichment (6-mer frequency, TF over GST control) in [1]; 1.31 fold enrichment (6-mer frequency, TF over GST control) in [2]; 1.19 fold enrichment (6-mer frequency, TF over GST control) in assay [3]; 1.11 fold enrichment (6-mer frequency, TF over GST control) in assay [4]; 1.27 fold enrichment (6-mer frequency, TF over GST control) in assay [5]; 1.25 fold enrichment (6-mer frequency, TF over GST control) in [6]. The binding signal in assay [7] was 1.23 fold enrichment (6-mer frequency, TF over GST control); in assay [8], 1.27 fold enrichment (6-mer frequency, TF over GST control); in assay [9], 1.26 fold enrichment (6-mer frequency, TF over GST control); in [10] it was 1.3 fold enrichment (6-mer frequency, TF over GST control); in assay [11] it was 1.23 fold enrichment (6-mer frequency, TF over GST control); in [12], 1.16 fold enrichment (6-mer frequency, TF over GST control). For the same sequence, the binding signal in [13] is 1.31 fold enrichment (6-mer frequency, TF over GST control); in assay [14] it was 1.31 fold enrichment (6-mer frequency, TF over GST control); in assay [15], 1.37 fold enrichment (6-mer frequency, TF over GST control); in [16], 1.39 fold enrichment (6-mer frequency, TF over GST control); in [17], 1.3 fold enrichment (6-mer frequency, TF over GST control); in assay [18], 1.35 fold enrichment (6-mer frequency, TF over GST control).
